# According to PubChem BioAssay (NCATS):
# Results filed as inconclusive are left out. Where a call stands in place of a potency, no number is given. The source made the active and inactive calls. Unless noted, calls come from the whole dose curve; as a rule, active = well fitted curve in the direction sought with a large enough effect; inconclusive = small, poorly fitted or top-dose-only effect, or another doubt; inactive = no such curve, though single readings can be large; an effect the other way counts as inactive or inconclusive.
# How the values were obtained:
# [1] = qHTS assay for measurement of the activity of small molecule inhibitors on Zika virus induced Caspase-3 activity in human iPSC derived neural progenitor cells (hNPCs) (AID 1224857); note: nearly all actives have a fitted effect of over 65% in size
# Method in brief: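 In medium with heparin 2 ug/ml and cyclopamine 2 uM, hNPCs (350 cells/well) received compound for one hour and then Zika virus at 2 FFU/cell; caspase activity was measured by Caspase-Glo 3/7 luminescence 6 h post-infection.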
# [2] = qHTS assay to identify small molecule inhibitors of chordoma cells - UCH-1 (AID 1259355); note: nearly all actives have a fitted effect of over 55% in size; note: potency is the fitted concentration of half-maximal effect
# Method in brief: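 800 cells/well, overnight attach; compounds pinned at 15 concs, then auranofin/camptothecin/doxorubicin/rubitecan/topotecan combo added; 48hr 37 C, 5% CO2; CellTiter-Glo, 30min RT, luminescence.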
# [3] = qHTS profiling of the MIPE4 collection as inhibitors of Plasmodium falciparum (3D7) proliferation (AID 743344; call rule not given here); conditions: P. falciparum 3D7 in erythrocytes, SYBR Green DNA fluorescence, 72 h; at 28.5 µM (top of the series)
# From the text: Plasmodium falciparum is a virulent malarial parasite that kills 1-2 million people worldwide each year. Transmitted by mosquitoes, the sporozoite form of the parasite enters the blood stream to infect hepatocytes, where they become merozoites that infect red blood cells (erythrocytes). Within erythrocytes, merozoites begin a […] cycle of growth and division, after which the parasite is released to infect new red blood cells. Gametocytes, which form within erythrocytes as well, circulate in the bloodstream and are ingested by the mosquito, thereby completing the life cycle. To profile malarial isolates for differential chemical responses and to identify inhibitors of malarial growth, an assay that measures P. falciparum growth and replication within erythrocytes was employed. This assay uses a DNA binding fluorescent dye (SYBR Green) to detect parasite DNA following cell lysis. Because mature erythrocytes lack DNA, only Plasmodium-derived DNA is detected.
# The SYBR Green viability assay was adapted from a method described previously (Plouffe et al., 2008). For screening 3 ul culture medium was dispensed into 1536 well black clear bottom plates (Aurora Biotechnologies) using a Multidrop Combi (Thermo Fisher Scientific Inc.), 23 nL compounds in DMSO were added by a pin tool (Kalypsys), and 5 ul of erythrocytes infected with P. falciparum (0.3% parasitemia, 2.5% hematocrit final concentration) were added. The plates were incubated at 37 C in a humidified incubator in 5% CO2 for 72 h, and 2 ul lysis buffer (20 mM Tris HCl, 10 mM EDTA, 0.16% saponin, 1.6% triton X, 10X SYBR Green I supplied as 10,000X […] by Invitrogen) was added to each well. […] The following morning, fluorescence intensity at 485(14) nm excitation and 535(25) nm emission wavelengths was measured on an EnVision (Perkin Elmer) plate reader. Plate reads were normalized relative to the control inhibitor (0.29 uM artemisinin) and vehicle (DMSO) wells present on each plate and then corrected by an algorithm using vehicle-only control plates at the beginning and end of the compound plate stack.
# [4] = qHTS profiling of the MIPE4 collection as inhibitors of Plasmodium falciparum (DD2) proliferation (AID 743345; call rule not given here); conditions: P. falciparum Dd2 in erythrocytes, SYBR Green DNA, 72 h; at 28.5 µM (top of the series)
# Method in brief: (§1)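 Parasite DNA was quantified by SYBR Green I fluorescence (ex 485, em 535 nm) after overnight lysis in saponin/Triton buffer at room temperature. Cultures at 0.3% parasitemia and 2.5% hematocrit were first exposed to compound for 72 h at 37 C; signals were normalised to artemisinin (0.29 uM) and vehicle wells.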
# [5] = qHTS profiling of the MIPE4 collection as inhibitors of Plasmodium falciparum (DD2) proliferation (Rep 2) (AID 743346; call rule not given here); conditions: P. falciparum Dd2 in erythrocytes, SYBR Green DNA, 72 h; at 28.5 µM (top of the series)
# Method in brief: as §1
# [6] = qHTS profiling of the MIPE4 collection as inhibitors of Plasmodium falciparum (HB3) proliferation (AID 743347; call rule not given here); conditions: P. falciparum HB3 in erythrocytes, SYBR Green DNA, 72 h; at 28.5 µM (top of the series)
# Method in brief: as §1
# [7] = qHTS assay for measurement of the activity of small molecule inhibitors on Zika virus induced Caspase-3 activity in human astrocytoma cells (AID 1224859)
# Method in brief: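 A cell-based luminescent caspase-3/7 assay used SNB-19 cells infected with ZIKV (2 FFU/cell) for 6 h following 1 h compound pretreatment.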
# [8] = qHTS profiling for inhibitors of Plasmodium falciparum (3D7) proliferation (AID 743322; call rule not given here;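 note: infected erythrocytes exposed to compound for 72 h before lysis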); conditions: P. falciparum 3D7 proliferation; at 28.7 µM (top of the series) unless noted
# Method in brief: as §1
# [9] = qHTS profiling for inhibitors of Plasmodium falciparum (DD2) proliferation (AID 743323; call rule not given here); conditions: lower = more inhibition; at 28.7 µM (top of the series) unless noted
# Method in brief: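 SYBR Green fluorescence (ex 485, em 535 nm) of lysed cultures gives parasite DNA content; wells normalized to artemisinin (0.29 uM) and DMSO controls. Infected red cells: 0.3% parasitemia, 2.5% hematocrit, 72 h, 37 C.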
# [10] = qHTS profiling for inhibitors of Plasmodium falciparum (HB3) proliferation (AID 743324); conditions: Plasmodium falciparum HB3 blood-stage proliferation; at 28.7 µM (top of the series)
# Method in brief: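 SYBR Green fluorescence (485 ex/535 em) of lysed cultures, incubated overnight at room temperature in the dark, quantifies parasite DNA. Infected erythrocytes at 0.3% parasitemia and 2.5% hematocrit were exposed 72 h; values normalized to DMSO and 0.29 uM artemisinin controls.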
compound,measurement,setting,value
CN(C)C(=O)Oc1cccc([N+](C)(C)C)c1,outcome,[1],inactive
same,Potency,[2],inactive
O=C1NCN(c2ccccc2)C12CCN(CCCC(c1ccc(F)cc1)c1ccc(F)cc1)CC2,"parasite growth, % of DMSO control",[3],5.05%
same,"parasite growth remaining, % of DMSO control (lower = more inhibition)",[4],9.4%
same,"parasite growth, % of control (lower = inhibition)",[5],11.8%
same,"growth, % of control",[6],4.02%
same,outcome,[1],inactive
same,outcome,[7],inactive
same,Potency,[2],31.6 µM (active)
CN1C[C@H](C(=O)N[C@]2(C)O[C@@]3(O)[C@@H]4CCCN4C(=O)[C@H](Cc4ccccc4)N3C2=O)C[C@@H]2c3cccc4[nH]cc(c34)C[C@H]21,remaining parasite growth % (stronger effect = lower value),[8],-0.39%
same,"activity, percent of control",[9],0.0095%
same,"remaining proliferation (% of control), lower = more inhibition",[10],-1.27%
same,"parasite growth, % of DMSO control",[3],5.44%
same,"parasite growth remaining, % of DMSO control (lower = more inhibition)",[4],7.94%
same,"parasite growth, % of control (lower = inhibition)",[5],11.7%
same,"growth, % of control",[6],5.6%
same,outcome,[1],inactive
same,outcome,[7],inactive
CN(C)CCOC(=O)COc1ccc(Cl)cc1,outcome,[1],inactive
same,outcome,[7],inactive
same,Potency,[2],inactive
CCn1cc(C(=O)O)c(=O)c2cc3c(cc21)OCO3,outcome,[1],inactive
same,outcome,[7],inactive
same,Potency,[2],inactive
COCCc1ccc(OCC(O)CNC(C)C)cc1 (centres undefined),outcome,[1],inactive
same,outcome,[7],inactive
same,Potency,[2],inactive
CN1CCN(CC(=O)N2c3ccccc3C(=O)Nc3cccnc32)CC1,outcome,[1],inactive
same,outcome,[7],inactive
same,Potency,[2],inactive
CCn1ccnc1CC1COc2ccccc2O1 (centres undefined),outcome,[1],inactive
same,outcome,[7],inactive
same,Potency,[2],inactive
NC/C=C/C(=O)O,outcome,[1],inactive
same,outcome,[7],inactive
same,Potency,[2],inactive
CCCC(C(=O)OCCN(CC)CC)(c1ccccc1)c1ccccc1,outcome,[1],inactive
same,outcome,[7],inactive
same,Potency,[2],inactive
CCCN(CCC)C(=O)C(CCC(=O)O)NC(=O)c1ccccc1 (centres undefined),outcome,[1],inactive
same,outcome,[7],inactive
same,Potency,[2],inactive
Nc1ncn([C@@H]2O[C@H](CO)[C@@H](O)[C@H]2O)c(=O)n1,remaining parasite growth % (stronger effect = lower value),[8],103%
same,"activity, percent of control",[9],121%
same,"remaining proliferation (% of control), lower = more inhibition",[10],137%
same,outcome,[1],inactive
same,outcome,[7],inactive
NS(=O)(=O)c1cc2c(cc1Cl)NC(C1CC3C=CC1C3)NS2(=O)=O (centres undefined),outcome,[1],inactive
same,outcome,[7],inactive
same,Potency,[2],inactive
Cc1cc(C)c(/C=C2\C(=O)Nc3ccccc32)[nH]1,outcome,[1],inactive
same,Potency,[2],inactive
COCC(=O)O[C@]1(CCN(C)CCCc2nc3ccccc3[nH]2)CCc2cc(F)ccc2[C@@H]1C(C)C,remaining parasite growth % (stronger effect = lower value),[8],-2.7%
same,"activity, percent of control",[9],-0.639%
same,"remaining proliferation (% of control), lower = more inhibition",[10],-1.39%
same,outcome,[1],inactive
same,Potency,[2],31.6 µM (active)
CCCCNc1c(C(=O)OCC)c(C)nc2c1cnn2CC,outcome,[1],inactive
same,Potency,[2],inactive
OC(CCN1CCCCC1)(c1ccccc1)C1CCCCC1 (centres undefined),outcome,[1],inactive
same,Potency,[2],inactive
CC(=O)[C@@]1(O)CC[C@H]2[C@@H]3CCC4=CC(=O)CC[C@]4(C)[C@H]3CC[C@@]21C,outcome,[1],inactive
same,Potency,[2],inactive
Cc1nnc(SCC2=C(C(=O)O)N3C(=O)[C@@H](NC(=O)Cn4cnnn4)[C@H]3SC2)s1,outcome,[1],inactive
same,Potency,[2],inactive
NCCCNCCSP(=O)(O)O,outcome,[1],inactive
same,Potency,[2],inactive
Cc1nc2sccn2c(=O)c1CCN1CCC(=C(c2ccc(F)cc2)c2ccc(F)cc2)CC1,outcome,[1],inactive
same,Potency,[2],inactive
CCOC(=O)C1=C(C)NC(C)=C(C(=O)OC)C1c1cccc([N+](=O)[O-])c1 (centres undefined),outcome,[1],inactive
same,Potency,[2],inactive
C=CCc1ccccc1OCC(O)CNC(C)C (centres undefined),outcome,[1],inactive
same,Potency,[2],inactive
CC(=O)Nc1nnc(S(N)(=O)=O)s1,outcome,[1],inactive
same,Potency,[2],inactive
CCN1CCC[C@H]1CNC(=O)c1c(O)c(Cl)cc(Cl)c1OC,outcome,[1],inactive
same,Potency,[2],inactive
CNC1(C)C2CCC(C2)C1(C)C (centres undefined),outcome,[1],inactive
same,Potency,[2],inactive
